FMDV inh – foot and mouth disease virus antiviral activity; 410,000 tested, 1.2% active; FMDV antiviral cell-based qHTS; Potency, µM (doses to about 57.9 µM), for the others: at the highest dose activity change, negative = inhibition, hits mostly inhibitors; calls by dose curve; tested in HEK293T cells; note: read-out not given here; potency is the fitted concentration of half-maximal effect; nearly all actives have a fitted effect of over 45% in size
Marburg entry inh – blocks Marburg virus binding to or entry into cells; 300,000 tested, 1.8% active; Potency, µM (titrated, usually from 37.8 µM), for inactives: at the highest dose activity change, negative = inhibition, actives largely listed as inhibitors; AID 540276; Marburg virus pseudotyped entry inhibition, cell reporter; calls by dose curve; tested in HEK293 cells; note: potency is the fitted concentration of half-maximal effect
Lassa entry inh – Lassa virus entry inhibition; Lassa virus pseudotype entry inhibition, cell reporter; Potency, µM (titrated, usually from 37.9 µM), inactives show top-dose activity change, negative = inhibition, actives largely listed as inhibitors; 300,000 tested, 1.2% active; calls by dose curve; tested in HEK293 cells; note: potency is the fitted concentration of half-maximal effect; nearly all actives have a fitted effect of over 50% in size
HCMV antiviral – inhibitors of human cytomegalovirus; activity change, negative = inhibition, % at 57.5 µM; 410,000 tested, 4.5% active; HFF cells, HCMV-luciferase reporter, 72 h; stronger effect = lower value; in the data active = activity change below about -60%; inconclusive = no clear call, values can overlap the other calls; inactive = above about -39%
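Steps: HFFs plated, 16 h 37C; compounds added; HCMV-luciferase added to MOI 1 PFU/cell; 72 h 37C; OneGlo reagent, 5 min room temperature; luminescence read, normalized to controls.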
HCV inh – inhibitors of hepatitis C virus infection. 340,000 tested, 3.4% active. Huh7.5.1 HCVcc-Cre infection, luciferase reporter, 44 h. Potency, µM (top dose mostly 41.8 µM), inactives show top-dose activity change, negative = inhibition, hits mostly inhibitors; active = well fitted inhibition curve with a large enough effect; inconclusive = small, poorly fitted or top-dose-only effect, or another doubt; inactive = no such curve, though single readings can be large or run the other way; note: potency is the fitted concentration of half-maximal effect
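Luciferase read-out (15 sec integration) after a 15 min room-temperature substrate step quantifies HCVcc-Cre infection. Cells, 1,000 per well, had compound added 4 h post-plating, then virus at ~0.5 moi, and were cultured 44 h.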
* hit, by the source's call; u = inconclusive; x = no result shown; [ ] = dose if it differs, or a comment. Most compounds without a hit are left out; they make up all but 7.9% or so of the library. % is set by controls: 0 for no effect and ±100 for the full control effect.

SMILES	FMDV inh	Marburg entry inh	Lassa entry inh	HCMV antiviral	HCV inh
CCOC(=O)c1c(CN(C)C)n(-c2ccccc2)c2cc(Br)c(OC)cc12	-19%	10µM*	u	-30	7.9µM*
CC1CCCN(CCCNC(=O)c2ccc(CS(=O)(=O)Cc3cccc(Cl)c3)o2)C1 (stereo not given)	-18%	x	x	-21	-6%
c1ccc(-c2cc3c(Nc4cccnc4)nccc3[nH]2)cc1	x	x	x	11	x
COc1ccc(NC(=O)CCc2nc3c(C)nn(-c4ccc(C)cc4)c3n(C)c2=O)cc1	5%	x	2%[46.1 µM]	10	x
CC(C)=CCC/C(C)=C/CO/N=C1/C[C@@H](O)[C@@H](O)[C@@H]2[C@@H]3C(=O)N(c4cccc(Oc5ccccc5)c4)C(=O)[C@H]3CC[C@@H]12	x	26%[14.2 µM]	x	x	x
O=C(NCc1ccc(F)cc1)c1ccc(S(=O)(=O)N2CCCCC2)cc1	-15%	x	x	1	3%
O=C1CSC(c2ccccc2Cl)c2cc(Cl)ccc2N1 (stereo not given)	8%[97.4 µM]	x	x	x	x
Cc1ccc([N+](=O)[O-])cc1N=Nc1c(-c2ccc([N+](=O)[O-])cc2)[nH]n(C(N)=S)c1=O	2.5µM*	x	x	x	7.9µM*
Cc1cccc(-c2nc3c4ccccc4nc(N4CCN(c5ccccc5F)CC4)n3n2)c1	23%	27%[46.1 µM]	x	7	x
CCOC(=O)c1c(/N=C/N(C)C)sc(/C=N/Nc2ccccc2)c1-c1ccccc1	-19%	18µM*	-4%	2	u
COc1ccccc1-c1cc(C(=O)N2CCN(c3ccccc3)CC2)no1	59%	u	10%[46.1 µM]	-7	9%
Cc1cccc2c1-c1sc(C(=O)Nc3ccccc3N3CCN(C)CC3)cc1CO2	u	16µM*	u	-5	-12%
C#CC(=O)CC1(CN(Cc2ccccc2)C(=O)OC(C)(C)C)CCCCC1	-25%	x	x	-8	-22%
COC(=O)C1=C(C(=O)OC)[C@@H]2Nc3ccccc3[C@@]23C[C@@H](C(=O)OC)N(C(=O)Nc2ccccc2F)C3=N1	x	-9%[14.2 µM]	x	x	x
CC(=O)Nc1ccc(S(=O)(=O)Nc2cccc3cccnc23)cc1	-12%	-9%[46.1 µM]	x	-83*	-22%
COc1cccc(/C=N/Nc2nnc(C)n2N)c1OCc1ccccc1Cl	-19%	3%	-8%	-11	22µM*
Nc1c(C(=O)Nc2ccccc2)sc2nc(-c3ccco3)ccc12	u	u	u	9	11µM*
C/C(=N\Nc1cc(N2CCOCC2)nc(C)n1)c1cccc([N+](=O)[O-])c1	u	x	x	-35	11µM*
CCOCc1cc(CN2CCN(c3ccccc3OC)CC2)c(O)c2ncccc12	0%	u	u	-98*	x
COc1cccc(CN(CC(=O)NCc2ccco2)C(=O)CNS(=O)(=O)c2ccccc2)c1	24%	-26%[46.1 µM]	-4%	-61*	13%
Cc1cc(C)c(S(=O)(=O)Nc2ccc(C(N)=O)cc2)c(C)c1	10%	9%[46.1 µM]	-14%	-84*	21%
CC1CCN(S(=O)(=O)c2ccc3nc(Nc4cccc(C(F)(F)F)c4)ccc3c2)CC1	-25%	x	-10%[46.1 µM]	-100*	x
Cc1ccc(SCc2cc(=O)[nH]c(/N=C(\N)Nc3ccccc3Sc3ccccc3)n2)cc1	-18%	-13%	-9%	-94*	15%
Oc1cc(O)cc(-c2cc3ccc(O)cc3o2)c1	-21%	x	x	31	-8%
COc1cc(C)c(Cl)cc1S(=O)(=O)n1ccnc1C	x	13%	1%	-16	-1%
SMILES	FMDV inh	Marburg entry inh	Lassa entry inh	HCMV antiviral	HCV inh
O=[N+]([O-])c1ccc(Cl)c(S(=O)(=O)Nc2cccc(-c3ccc(N4CCCC4)nn3)c2)c1	37%	-1%	5%	-11	u
C/C(=N\Nc1nc(Cl)c(Cl)cc1Cl)c1ccc(S(=O)(=O)NCc2ccco2)cc1	-34%	u	u	u	6.3µM*
CN(C)c1nc2c(N)ncnc2n1[C@H]1O[C@@H](CO)[C@H](O)[C@@H]1O	5%	17%[46.1 µM]	-11%[46.1 µM]	-70*	16%
CCn1nc(C)c(CNC(=O)c2cc(COc3ccccc3SC)on2)c1C	u	27%[46.1 µM]	-20%[46.1 µM]	-64*	13µM*
COc1cccc(N2CC(NC(=O)COc3ccc4ccccc4c3)CC2=O)c1 (stereo not given)	-19%	x	-10%[46.1 µM]	-1	x
[O-][n+]1onc2c1CCc1c-2nn(-c2ccccc2Cl)[n+]1[O-]	x	u	u	-100*	-2%
CN1CCN(c2nc(-c3ccncc3)nc3ccccc23)CC1	-15%	7.9µM*	-5%	-21	u
